# From PubChem
# TDP1 cell CPT – DT40-hTDP1 cell growth loss with CPT. chicken DT40 Tdp1-/-;hTDP1 cells + 20 nM CPT, ATP luminescence, 48 h. Potency, µM (series often up to 46.2 µM), hits mostly inhibitors. 420,000 compounds, 12% hits. AID 686979; further: nearly all actives have a fitted effect of over 55% in size
#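 Chicken DT40 Tdp1-/- cells stably complemented with human TDP1 were seeded at 400 cells/well in medium containing 20 nM camptothecin, exposed to pin-transferred compounds, and grown at 37 °C for at least 48 hr. Viability was read as ATP luminescence.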
# ALOX12 inh – blocks human arachidonate 12S-lipoxygenase. purified 12hLO, xylenol orange hydroperoxide absorbance. Potency, µM (series often up to 108 µM), usual class: inhibitors. 580,000 compounds, 1.1% hits
# Target sequence (P18054 whole entry, looked up): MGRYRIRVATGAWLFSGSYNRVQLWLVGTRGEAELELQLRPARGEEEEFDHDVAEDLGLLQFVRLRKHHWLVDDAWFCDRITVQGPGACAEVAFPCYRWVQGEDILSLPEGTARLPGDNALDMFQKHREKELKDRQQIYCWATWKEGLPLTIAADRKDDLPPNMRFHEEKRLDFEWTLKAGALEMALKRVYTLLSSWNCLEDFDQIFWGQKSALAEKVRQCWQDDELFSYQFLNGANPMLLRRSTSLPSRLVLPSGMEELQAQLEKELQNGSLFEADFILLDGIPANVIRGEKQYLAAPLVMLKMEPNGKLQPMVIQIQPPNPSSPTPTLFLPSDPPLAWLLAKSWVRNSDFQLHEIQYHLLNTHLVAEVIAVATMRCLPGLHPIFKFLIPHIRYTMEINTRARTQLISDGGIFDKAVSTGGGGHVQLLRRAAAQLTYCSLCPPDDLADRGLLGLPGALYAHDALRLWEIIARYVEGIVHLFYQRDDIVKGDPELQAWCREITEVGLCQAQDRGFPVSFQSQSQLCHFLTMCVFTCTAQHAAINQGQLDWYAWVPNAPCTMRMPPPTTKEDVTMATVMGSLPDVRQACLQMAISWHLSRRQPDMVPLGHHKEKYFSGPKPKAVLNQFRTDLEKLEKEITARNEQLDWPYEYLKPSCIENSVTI
#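 Purified human 12hLO at 150 nM in 25 mM Hepes, 0.01% Triton X-100, pH 7.0, preincubated 15 min at room temperature with compound. Reaction started with 40 uM arachidonic acid, 30 min at room temperature. Hydroperoxide measured by Fe-xylenol orange, 573/405 nm absorbance ratio.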
# IL1B secr inh – inhibitors of inflammasome signaling (IL-1 beta secretion) | THP-1 LPS/ATP IL-1B secretion, AlphaLISA, 16 h; hits give low values | activity change, % at 57.5 µM | 360,000 compounds, 4.7% hits; in the data active means activity change below about -50%; inconclusive means mostly about -30% to -49%
#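 Secreted IL-1B measured by AlphaLISA bead assay after 16 h compound exposure of THP-1 cells; compounds (final up to 57.5 uM) added 1 h before LPS (250 ng/mL) and ATP (1.25 mM) stimulation; lower signal means less secretion.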
# TDP1 cell noCPT – qHTS for Inhibitors of human tyrosyl-DNA phosphodiesterase 1 (TDP1): qHTS in cells in absence of CPT. DT40 Tdp1-/- hTDP1 cells, no CPT, ATP luminescence, 48 h. Potency, µM (titrated, usually from 46.2 µM), actives largely listed as inhibitors. 420,000 compounds, 15% hits. AID 686978, 2013; further: nearly all actives have a fitted effect of over 55% in size
#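 Readout: luminescence from CellTiter-Glo after 30 min in the dark at RT. Cells: DT40 Tdp1-/- with stable hTDP1, 400/well. Exposure: compounds alone, ≥48 hr, 37 °C.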
# HT1080NT lethal – kills 2HG-producing HT-1080-NT fibrosarcoma cells; HT-1080-NT fibrosarcoma viability, CellTiter-Glo ATP luminescence, 48 h; 360,000 compounds, 1.6% hits; AID 686970; Potency, µM (titrated, usually from 46.1 µM), usual class: cytotoxic;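 further: NT is the 2HG producing partner of a matched IDH1 knockdown line; nearly all actives have a fitted effect of over 55% in size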
#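 Fibrosarcoma NT cells, 750 per well in 5% FBS RPMI, were exposed to compound for 48 hours. Viability: CellTiter-Glo luminescence.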
# HT1080 IDH1KD tx – kills HT-1080 cells with IDH1 knockdown; Potency, µM (top dose mostly 46.1 µM), usual class: cytotoxic; 360,000 compounds, 2% hits; HT-1080 IDH1 knockdown viability, ATP luminescence, 48 h
#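 Luminescent ATP read-out (CellTiter-Glo, 10 min at room temperature) after 48 h compound exposure at 37 °C gave viability of IDH1-knockdown HT-1080 cells. Activity was normalised to DMSO and cell-free wells, then fitted as concentration-response curves.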
# Numbers stand for hits; . = inactive; ? = inconclusive; / = no result shown; ! = a repeat was not active; [ ] = remark or other dose. Shown is part of a subset that was picked to be rich in hits. Unless noted, the call rests on the fitted dose curve; in most records, active means well fitted curve in the direction sought with a large enough effect; inconclusive means small, poorly fitted or top-dose-only effect, or another doubt; inactive means no such curve, though single readings can be large; an effect the other way counts as inactive or inconclusive.
SMILES,TDP1 cell CPT,ALOX12 inh,IL1B secr inh,TDP1 cell noCPT,HT1080NT lethal,HT1080 IDH1KD tx
CN(C)C(=O)c1ccc(OC2CCN(C(=O)c3ccc(F)cc3F)CC2)nc1,/,.,/,/,/,/
CC(NC(=O)c1ccnc(N(C)C)c1)c1ccc2c(c1)CCC(=O)N2 (stereo not drawn),/,.,/,/,/,/
CC(CCc1ccccc1)NC(=O)COC(=O)c1ccc([N+](=O)[O-])cc1 (stereo not drawn),.,.,.,.,.,.
O=C(CCc1c[nH]c2ccccc12)N1CCCCCC1,/,.,/,/,/,/
CCc1cccc2c1NC(=O)C21N2CCCC2C(C(=O)c2ccc3ccccc3c2)C12C(=O)Nc1ccccc12 (stereo not drawn),18.4µM,.,-104.5,13µM,.,.
CCCCC(C(=O)N/N=C/c1ccccn1)C(=O)N/N=C/c1ccccn1,.,.,/,.,.,.
CCOc1ccc(NC(=O)c2c(NCc3cccs3)sc3c2CCC(C)C3)cc1 (stereo not drawn),?,.,/,?,/,/
CCCCN1CCN(c2nc3c(c(=O)[nH]c(=O)n3C)n2Cc2ccccc2F)CC1,/,.,/,/,/,/
CCN(CC)S(=O)(=O)c1cccc(NC(=O)c2ccc(Br)cc2)c1,?,.,-70.3,20.6µM,.,.
COc1ccc(C(C)(C)C)cc1NC(=O)c1cc(S(=O)(=O)N(C)C)ccc1N1CCCC1,20.6µM,.,.,?,.,.
CC12C=CC(=O)C=C1CCC1C3CCC(O)(C(=O)CO)C3(C)CC(O)C12F (stereo not drawn),.,.,-56.7,.,?,?
Cc1ccc(C(=O)/C=C/Nc2cccc(O)c2)cc1,?,?,.,?,.,?
CCOC(=O)N1CCN(C(=O)CSCc2ccc(Cl)cc2)CC1,?,.,.,?,.,.
Cc1ccc(NC(=O)C2CCN(c3nnc(-n4cccc4)s3)CC2)cc1Cl,.,?,/,.,/,/
CCC(C)NC(=O)c1sc2nc(C)c(C(=O)Nc3ccc(C)cc3C)c(-c3ccccc3Cl)c2c1N (stereo not drawn),14.6µM,.,/,?,/,/
O=[N+]([O-])c1ccc(N2CCN(c3ccccc3)CC2)c2ccncc12,/,.,/,/,/,/
CN1CCC2(Cc3ccccc3CN([S+](C)(=O)[O-])C2)C1 (stereo not drawn),/,.[12.5 µM],/,/,/,/
COC(=O)c1cc(-c2ccc(OC)cc2)nc2ccc(C)cc12,/,.,/,/,/,/
COc1ccc(Cl)cc1-c1ccc2c(c1)C(=O)N1C[C@@H](NS(=O)(=O)c3ccc(F)cc3)C[C@H]1C(=O)N2,/,.,/,/,/,/
COc1cc(OC)c(OC)cc1CN1CCC(C)(c2noc(C3CCOCC3)n2)CC1,/,.,/,/,/,/
CC(=O)N1CCN(c2ccc(NC(=O)c3ccc(Cl)c([N+](=O)[O-])c3)cc2)CC1,?,.,-52,.,.,.
CCOC(=O)c1ccc(N2CN(CCc3ccccc3)CNC2=S)cc1,16µM,45µM,.,?,.,.
CN(C)C(=O)/C(=C\c1ccc(-c2cccc([N+](=O)[O-])c2)o1)NC(=O)c1ccccc1,15µM,.,.,16µM,.,.
CC(=O)OCC(=O)C1(O)CCC2C3CCC4=CC(=O)CCC4(C)C3(F)C(O)CC21C (stereo not drawn),.,.,-53.2,.,.,?
CCC(=O)c1ccc(N2CCN(C(=O)c3ccccc3)CC2)c(F)c1,18.4µM,.,.,7.31µM,.,.
SMILES,TDP1 cell CPT,ALOX12 inh,IL1B secr inh,TDP1 cell noCPT,HT1080NT lethal,HT1080 IDH1KD tx
Brc1ccc[n+](CCC2CCCCC2)c1,?,/,/,10µM,/,/
CCN(CC)S(=O)(=O)c1cccc(-c2nnc(SCc3ccc(Cl)cc3)n2N)c1,/,.,/,/,/,/
COc1ccc(C(=O)N2CCC3(CC2)NCCc2c3[nH]c3ccccc23)cn1,/,.,/,/,/,/
COc1ccc(NC(=O)CCNC(=O)c2ccccc2Cl)cc1OC,.,.,.,.,.,.
Cc1ccc(S(=O)(=O)N2CCN(c3ncnc4scc(-c5ccc(F)cc5)c34)CC2)cc1,?,.,.,15µM,.,.
O=C(NC1CCC(=O)N(CCOc2ccccc2)CC1)OCc1ccccc1 (stereo not drawn),?,.,.,11µM!,.,.
